This is a sample that favours compounds with a hit; in the whole collection about 7.9% have one here.
M1 antagonist: blocks the rat M1 muscarinic receptor response to acetylcholine; AID 628; actives 3.4% (n = 64,000); B-score at 10 µM; P08482; CHO-M1 cells, Fluo-4 calcium, ACh EC80 antagonist mode; active compounds read low;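 active = calcium fluorescence response, raw or row-and-column corrected B-score, differing from the plate sample mean either way at a set confidence level, mostly lower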
Her2 expr inh: lowers expression of human Her2 kinase; actives 0.69% (n = 65,000); SKBR-3 HER2 protein level, AlphaScreen, 18-24 h; active compounds read low; P04626; HER2 level % of control, % at 10 µM; AID 645;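 active = HER2 level under 5% of the carrier-only control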;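 also: 100% = DMSO carrier and 0% = 500 nM PU-H71 HSP90 inhibitor; lower value means stronger loss of Her2 protein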
M1 agonist: activates the M1 muscarinic receptor | B-score at 10 µM | actives 3% (n = 64,000) | CHO-M1 cells, Fluo-4 calcium fluorescence, agonist mode; active compounds read high;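 active = fluorescence rise, raw or as B-score row- and column-corrected plate score, outside the 99.7% band of its plate's samples, either direction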
PLAP act: human PLAP activation; P05187; purified PLAP enzyme, luminescent substrate read-out; active compounds read high; activation fold at 20 µM; actives 1.2% (n = 96,000); AID 696; in the data active = activation fold above about 2
Target sequence (P05187 whole entry, looked up): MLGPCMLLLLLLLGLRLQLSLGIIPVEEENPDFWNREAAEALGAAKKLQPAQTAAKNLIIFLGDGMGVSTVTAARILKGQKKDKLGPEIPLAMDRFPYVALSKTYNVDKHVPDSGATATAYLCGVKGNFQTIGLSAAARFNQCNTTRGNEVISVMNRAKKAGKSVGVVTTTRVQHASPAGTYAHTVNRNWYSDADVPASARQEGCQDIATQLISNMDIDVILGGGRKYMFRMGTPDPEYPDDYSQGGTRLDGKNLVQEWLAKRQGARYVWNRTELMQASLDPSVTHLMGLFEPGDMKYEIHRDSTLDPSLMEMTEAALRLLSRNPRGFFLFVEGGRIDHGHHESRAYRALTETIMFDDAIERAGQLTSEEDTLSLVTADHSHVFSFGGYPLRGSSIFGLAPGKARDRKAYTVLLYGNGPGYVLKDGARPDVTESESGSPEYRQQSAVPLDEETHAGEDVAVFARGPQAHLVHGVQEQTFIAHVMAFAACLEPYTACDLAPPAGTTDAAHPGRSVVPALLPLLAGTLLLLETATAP
Cav32 inh: human Cav3.2 channel inhibition, primary screen; O95180; Cav3.2-expressing cells, Fluo-4 calcium fluorescence FDSS; active compounds read low; B-score at 10 µM; actives 4% (n = 100,000);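 active = single-dose well whose peak fluorescence ratio is a statistical outlier from its plate by either plate-standardised score or position-corrected B-score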
Active calls of the source: *.

Results for CCCCCCn1c(O)c(C(C)=NC)c(=O)[nH]c1=O ?
M1 antagonist: 0.85; Her2 expr inh: 79; M1 agonist: 0.12; PLAP act: 1.4; Cav32 inh: -0.79

What do the screens show for `COC(=O)c1cc(C(O)(C(=O)OC)C(F)(F)F)c(/N=C/N(C)C)s1` (stereo not drawn)?
M1 antagonist: 0.0093; Her2 expr inh: 144; M1 agonist: 0.043; PLAP act: 1; Cav32 inh: 0.67

How did CCOC(=O)[C@]1(C#N)[C@@H]2C=CC(C(C)=O)=CN2[C@@H](C(N)=O)[C@@H]1c1ccsc1 do in these assays?
M1 antagonist: -0.2; Her2 expr inh: 217; M1 agonist: 26*; PLAP act: 1.2; Cav32 inh: 0.49

How did CCN1CCN(Cc2cc(Br)cc(Br)c2O)CC1 do in these assays?
PLAP act: 1.6; Cav32 inh: -0.022

What do the screens show for `CCCCCCCC(=O)NC(Oc1ccccc1[N+](=O)[O-])C(Cl)(Cl)Cl` (stereo not drawn)?
PLAP act: 1; Cav32 inh: -6.9*

Results for NC(=O)c1cn(C2OC(CO)C(O)C2O)c2ncnc(N)c12 (stereo not drawn) ?
Cav32 inh: -4.7*

How did O=c1[nH]c(=O)n(CCC2=CCCCC2)c(O)c1C=NCCCn1ccnc1 do in these assays?
M1 antagonist: -0.75; Her2 expr inh: 82; M1 agonist: -1.5; PLAP act: 2.1*; Cav32 inh: 1.3

Results for CCC1(c2ccc(N)cc2)CCC(=O)NC1=O (stereo not drawn) ?
Cav32 inh: 0.33

How did Cn1c(O)c(C(=N)COc2cccc(Cl)c2)c(=O)n(C)c1=O do in these assays?
PLAP act: 1; Cav32 inh: -0.31

How did O=c1cccc2n1CC1CC2CN(S(=O)(=O)c2ccccc2)C1 (stereo not drawn) do in these assays?
PLAP act: 1; Cav32 inh: 0.44

Results for OC[C@@H](O)CCl ?
Cav32 inh: 0.46

How did CCOC(=O)C1=C(C)OC(N)=C(C(=O)OCC)C12C(=O)Nc1ccc(Br)cc12 (stereo not drawn) do in these assays?
M1 antagonist: 0.06; Her2 expr inh: 91; M1 agonist: -0.43; PLAP act: 1.5; Cav32 inh: -3.8*

What do the screens show for `C=Cn1ccnc1P(=S)(c1nccn1C=C)C1CCCCC1`?
M1 antagonist: 0.14; Her2 expr inh: 151; M1 agonist: 0.0018; PLAP act: 1.4; Cav32 inh: -0.69

How did C[C@H]1CCC[C@H](O)CCCCCc2cc(O)cc(O)c2C(=O)O1 do in these assays?
M1 antagonist: 2.4*; Her2 expr inh: -10*; M1 agonist: -0.13; PLAP act: 1.3

Results for O=c1cccc2n1CC1CC2CN(c2ncnc3c2cnn3-c2ccc(Cl)cc2)C1 (stereo not drawn) ?
M1 antagonist: 0.25; Her2 expr inh: 91; M1 agonist: -3.6*; PLAP act: 1.5; Cav32 inh: 0.72

How did CN1C(=O)/C(=C/c2ccc(N3CCCCCC3)o2)C(=O)NC1=S do in these assays?
Cav32 inh: -4.5*

What do the screens show for `COc1ccc(-n2c(=O)[nH]c3ccccc3c2=O)cc1`?
PLAP act: 0.9; Cav32 inh: -0.073

What do the screens show for `O=P(Nc1ccccc1)(Nc1ccccc1)Oc1cccc(Cl)c1`?
PLAP act: 0.8; Cav32 inh: -7.1*

Results for Cc1nc2ccccc2c(=O)n1-c1ccccn1 ?
M1 antagonist: -0.12; Her2 expr inh: 97; M1 agonist: 0.34; PLAP act: 0.9; Cav32 inh: 0.97

What do the screens show for `C[C@H]1CCC[C@@H](O)CCC/C=C/c2cc(O)cc(O)c2C(=O)O1`?
M1 antagonist: 0.21; Her2 expr inh: -14*; M1 agonist: -0.05; PLAP act: 1; Cav32 inh: -0.58

What do the screens show for `Nc1ccccc1C(=O)c1ccccc1`?
M1 antagonist: 0.16; Her2 expr inh: 108; M1 agonist: 0.13; PLAP act: 0.8; Cav32 inh: 0.18

Results for CCCc1[nH]nc2c1C1(C(=O)N(CC(N)=O)c3ccccc31)C(C(=O)OC)=C(N)O2 (stereo not drawn) ?
M1 antagonist: 2.3*; Her2 expr inh: 115; M1 agonist: 1.8; PLAP act: 1.5

Results for COC(=O)C1=C(c2cc3ccccc3o2)C[C@@H]2CC[C@H]1N2C(=O)NC(C)C ?
Cav32 inh: -0.82

Screening data as filed in PubChem BioAssay.
